High-throughput results (PubChem BioAssay)
ABCB6 inh MLPCN: blocks the human ABCB6 transporter | Q9NP58 | K562-ABCB6 porphyrin accumulation, flow cytometry, 1 h; hits give low values | fluorescence ratio to DMSO, % at 10 µM | actives 0.19% (n = 360,000);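 active = fluorescence ratio to DMSO below 75%, the collection mean minus 3 SD; inconclusive = too few cells collected in the well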;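 also: signal is porphyrin accumulated inside mitochondria; lower ratio means ABCB6 inhibition with less porphyrin fluorescence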
TLR9-MyD88 block: TLR9-MyD88 interaction inhibition; Q9NR96+Q99836; CHO BLA complementation TLR9-MyD88, CCF4 FRET ratio; inhibition, % at 4.98 µM; actives 0.21% (n = 340,000); AID 504734;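 active = inhibition above the mean over all tested compounds plus 3 SD, cut at about 21% in these data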
Myeloid diff 2: promotes myeloid progenitor differentiation | ER-HoxA9 myeloid progenitors, lysozyme-GFP differentiation, flow cytometry | calls only at 10 µM | actives 1% (n = 360,000) | AID 624256;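 active = normalized GFP-positive differentiation at or above the plate's own cutoff, the solvent-only control mean plus 3 SD; inconclusive = no clear call, values can overlap the other calls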;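 also: cells exposed to compound for four days before flow analysis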
NOD2-RIPK2 inh: inhibitors of human NOD2-RIPK2 interaction. AID 624267. O43353. CHO BLA complementation NOD2-RIPK2, CCF4 ratio. actives 0.38% (n = 360,000). inhibition, % at 4.98 µM; in the data active = inhibition above about 21%
Target sequence (O43353 whole entry, looked up): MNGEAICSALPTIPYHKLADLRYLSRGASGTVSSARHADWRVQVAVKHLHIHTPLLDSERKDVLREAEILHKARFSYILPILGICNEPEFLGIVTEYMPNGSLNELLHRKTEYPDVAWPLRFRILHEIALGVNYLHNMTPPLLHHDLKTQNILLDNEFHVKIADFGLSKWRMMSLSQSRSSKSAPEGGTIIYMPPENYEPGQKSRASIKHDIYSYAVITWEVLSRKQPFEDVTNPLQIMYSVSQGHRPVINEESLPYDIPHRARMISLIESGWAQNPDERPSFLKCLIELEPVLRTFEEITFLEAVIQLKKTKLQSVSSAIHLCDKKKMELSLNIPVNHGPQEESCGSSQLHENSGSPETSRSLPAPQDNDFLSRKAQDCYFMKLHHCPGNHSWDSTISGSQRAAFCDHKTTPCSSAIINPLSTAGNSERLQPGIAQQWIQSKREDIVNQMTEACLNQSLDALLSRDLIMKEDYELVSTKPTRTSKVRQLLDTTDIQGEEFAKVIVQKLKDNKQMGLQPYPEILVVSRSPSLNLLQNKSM
TLR4-MyD88 BLA: TLR4-MyD88 interaction inhibition in cells; O00206+Q99836; HeLa CL3-4 TLR4/MyD88 BLA complementation, FRET ratio; inhibition, % at 8.4 µM; actives 0.18% (n = 200,000); in the data active = inhibition above about 25%
Of the large screens only hits and unclear results are named; the others gave an inactive call; ! = a repeat was not active. Only some compounds are listed: those with a hit (about 1.7% of all), similar ones and a draw of the others.

O=C(CCNC(=O)c1ccco1)NNC(=O)c1ccc(Br)cc1	Myeloid diff 2 active (no result: TLR4-MyD88 BLA)
CC1(Br)C(Sc2ccccc2[N+](=O)[O-])=Nc2ccccc21 (centres undefined)	none (no result: TLR9-MyD88 block, TLR4-MyD88 BLA)
Cc1ccc(/C(N)=N/OC(=O)c2ccc(Cl)cc2Cl)cc1	Myeloid diff 2 active
COc1cc2c(cc1OC)C(COc1cccc(C(F)(F)F)c1)NCC2 (centres undefined)	Myeloid diff 2 inconclusive (no result: TLR4-MyD88 BLA)
O=C(OCCN1CCOCC1)c1ccc(Cl)cc1Cl	none (no result: TLR4-MyD88 BLA)
S=C1CSc2ccccc2N1	none
O=C(NCCCn1ccnc1)c1ccc2nccnc2c1	Myeloid diff 2 active (no result: TLR4-MyD88 BLA)
O=C(c1ccccc1)N(CCO)Cc1cc2cc3c(cc2[nH]c1=O)OCCO3	none
CC(C)(C)N1CC(OC(N)=O)C1	Myeloid diff 2 active (no result: TLR4-MyD88 BLA)
COc1ccc(CNC(=O)COC(=O)c2ccc(F)c(S(=O)(=O)N3CCCCC3)c2)cc1OC	none (no result: TLR4-MyD88 BLA)
CSc1nsc(/C=C/Nc2ccc(Cl)cc2)c1C#N	Myeloid diff 2 active
CN1CCN(C(=O)c2ccc3c(c2)N(Cc2ccc(Cl)cc2)C(=O)c2ccccc2S3=O)CC1 (centres undefined)	Myeloid diff 2 active
O=C1NCC(O)=C1C=NCCCO	none
CCSC1=N/C(=C\C=C2/Oc3ccccc3N2CC)C(=O)S1	Myeloid diff 2 active (no result: TLR4-MyD88 BLA)
CSc1nsc(/C=C/Nc2ccc(F)cc2)c1C#N	Myeloid diff 2 active
Brc1ccc(C=Nc2ccc(Nc3ccccc3)cc2)s1	Myeloid diff 2 active
Cc1ccc(C2C3CN(C(C)C)CC=C3C(C#N)=C(N)C2(C#N)C#N)cc1 (centres undefined)	Myeloid diff 2 active (no result: TLR4-MyD88 BLA)
COC(=O)C1C2CC3c4[nH]c5cc(OC)ccc5c4CCN3CC2CC(OC2CCCCO2)C1OC (centres undefined)	Myeloid diff 2 active (no result: TLR4-MyD88 BLA)
COc1ccc(NC(=S)N2CCC(c3nc4ccccc4[nH]3)CC2)c(OC)c1	ABCB6 inh MLPCN 66
CCCNC(=O)CSc1nc(-c2cccs2)cc(C(F)(F)F)n1	none
Cc1ccc2c(cnn2C(=O)CCC(=O)N2CCCCC2)c1	none (no result: TLR4-MyD88 BLA)
CC(C)(C)c1ccc(Oc2ccc(NC(=O)c3ccco3)cn2)cc1	Myeloid diff 2 active (no result: TLR4-MyD88 BLA)
COc1ccc([C@H]2C[C@H](n3cc(COC(=O)c4ccccc4)nn3)[C@@H](O)CN2C(=O)c2cccs2)cc1	none (no result: TLR4-MyD88 BLA)
CC(=O)Oc1ccccc1/C=C/c1nc2ccccc2c(=O)o1	none (no result: TLR4-MyD88 BLA)
O=[N+]([O-])c1ccc(/C=N/Nc2nc(N3CCCC3)nc(N3CCCC3)n2)o1	none
CC(NC(=O)c1ccc(Br)cc1)c1ccccc1 (centres undefined)	none
COc1ccc(N=Nc2ccc(O)c3ncccc23)cc1	Myeloid diff 2 inconclusive (no result: TLR4-MyD88 BLA)
C[C@]12CCC(=O)CC1CCC1C2CC[C@@]2(C)C1CC[C@@]21CCO1 (some centres undefined)	Myeloid diff 2 active (no result: TLR4-MyD88 BLA)
CCOc1ccc(S(=O)(=O)N(C)c2ccc(OCC(=O)Nc3ccccc3F)cc2)cc1	none (no result: TLR4-MyD88 BLA)
COc1cccc(/C=N/NC(=O)C(=O)Nc2ccccc2OC(F)(F)C(F)F)c1O	Myeloid diff 2 active
CC(C)C1OC(CCc2ccccc2)Cc2[nH][nH]c(=O)c21 (centres undefined)	none (no result: TLR9-MyD88 block, TLR4-MyD88 BLA)
COc1ccc(NS(=O)(=O)c2cc(NC(=O)C3CC3)ccc2N2CCCCC2)cc1	Myeloid diff 2 active
CCCCOc1ccc2c(c1)/C(=C(\C(Cl)=C(Cl)Cl)[N+](=O)[O-])N2	Myeloid diff 2 active
O=C(c1ccccc1)c1nc2ccccc2n(CCCn2c(=O)c(C(=O)c3ccccc3)nc3ccccc32)c1=O	Myeloid diff 2 active
O=C(CCC(=O)n1ncc2ccccc21)N1CCCCC1	Myeloid diff 2 active (no result: TLR4-MyD88 BLA)
Cc1c(C(c2ccccc2O)c2c(C)n(C)n(-c3ccccc3)c2=O)c(=O)n(-c2ccccc2)n1C	Myeloid diff 2 active
CCCCCCSc1ccc(-c2nc3ccc(Cl)cn3c2NC2CCCCC2)cc1	Myeloid diff 2 active (no result: TLR4-MyD88 BLA)
Cc1ccc2c(c1)N(C)/C(=C/c1cccc[n+]1CCO)S2	Myeloid diff 2 active (no result: TLR4-MyD88 BLA)
CCn1c2ccc(F)cc2c2nc3ccccc3nc21	Myeloid diff 2 active
CCOC(=O)c1c(NC(=S)Nc2ccc(OCC)cc2)sc2c1CCN(C)C2	none (no result: TLR4-MyD88 BLA)
Cc1ccc(-c2n[nH]c(=S)c3ccccc23)cc1S(=O)(=O)NCC1CCCO1 (centres undefined)	none (no result: TLR4-MyD88 BLA)
C[C@H](CO)N1C[C@H](C)[C@@H](CN(C)S(=O)(=O)c2ccc3ccccc3c2)OCc2cnnn2CCCC1=O	Myeloid diff 2 active (no result: TLR4-MyD88 BLA)
C=CCOc1ccc(CN(C)C(=O)c2ccc(CNS(=O)(=O)c3ccc(C)c(C)c3)cc2)cc1	none (no result: TLR4-MyD88 BLA)
COc1ccc2c(c1)OC[C@H]1[C@H]2N2C(=O)c3cc(Cl)ccc3NC(=O)[C@@]2(C)[C@H]1c1ccccc1	none (no result: TLR4-MyD88 BLA)
COc1cc(OC)cc(C(=O)N[C@H](C(=O)OCC(=O)c2ccc(C)c([N+](=O)[O-])c2)C(C)C)c1	none (no result: TLR4-MyD88 BLA)
Cc1ccccc1S(=O)(=O)N1C[C@H]2CON(C)[C@H]2C[C@H]1c1cccc(-c2ccc(C#N)cc2)c1	none (no result: TLR4-MyD88 BLA)
O=C1NC(=O)N(Cc2ccccc2)C1=O	Myeloid diff 2 active (no result: TLR4-MyD88 BLA)
COc1ccc(-c2csc(NC(=O)CCS(=O)(=O)c3ccccc3)n2)c(OC)c1	Myeloid diff 2 active (no result: TLR4-MyD88 BLA)
C[C@@H]1CN([C@H](C)CO)C(=O)c2cc(NC(=O)Nc3ccc(C(F)(F)F)cc3)ccc2O[C@H]1CN(C)C(=O)Nc1ccc(F)cc1	Myeloid diff 2 active (no result: TLR4-MyD88 BLA)
CN1CCC=C(C(=O)N2c3ccccc3Sc3ccc(Cl)cc32)C1	none (no result: TLR4-MyD88 BLA)
COc1ccc(-n2c(Cc3ccccc3)nnc2SCc2ccc([N+](=O)[O-])cc2)cc1	none
O=C(CCS(=O)(=O)c1ccccc1)Nc1nc(-c2ccc(F)cc2)cs1	Myeloid diff 2 active (no result: TLR4-MyD88 BLA)
CC(C)CC(=O)Nc1cc2c3c(c1)CCN3C(=O)CC2	Myeloid diff 2 active (no result: TLR4-MyD88 BLA)
COc1cccc(CN2CCN(C(=O)C3CCC(=O)N(C4CCCC4)C3)CC2)c1 (centres undefined)	none (no result: TLR4-MyD88 BLA)
Cn1c2ccc(F)cc2c2nc3ccccc3nc21	none (no result: TLR4-MyD88 BLA)
COc1ccc(NC(=O)CC(C)NCCCN2CCCC2=O)cc1 (centres undefined)	Myeloid diff 2 active (no result: TLR4-MyD88 BLA)
O=C(c1cccc(N2C(=O)C3C4C=CC(C4)C3C2=O)c1)N1CCN(c2ccccc2F)CC1 (centres undefined)	none (no result: TLR4-MyD88 BLA)
CC1CCCN(S(=O)(=O)c2ccc(C(=O)Nc3nnc(-c4ccccn4)o3)cc2)C1 (centres undefined)	none
C=CCn1c(=S)[nH]c2nc3c(cc2c1=O)CCCC3	ABCB6 inh MLPCN 70
Cn1nc(C(=O)Nc2cccc(S(=O)(=O)N3CCCCC3)c2)c2ccccc2c1=O	none (no result: TLR4-MyD88 BLA)
O=S1(=O)CCN(C2CCCCCC2)CC1	none (no result: TLR4-MyD88 BLA)
